Measurements published in PubChem BioAssay AID1159580 (chemical genetic matrix, 2015).
About 2,000 (36%) of roughly 5,500 compounds were called active. Roughly 18% stayed inconclusive and do not appear here. No stated cut-off is given here; in the data, active means normalized growth mostly below about 0.91 (no sharp cut-off); inconclusive means no clear call, values can overlap the other calls; inactive means mostly above about 0.92. Some of the results follow.

Experiment: chemical genetic growth profiling, strain panel (AID 1159580);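 further: tested at 20 µM; growth read once vehicle control cultures reached saturation at 30 °C; 1 = growth at the plate median or of vehicle wells; lower values mean less growth of the strain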
Conditions: growth OD

Measured: normalized growth

CCC(C)C(=O)O[C@H]1[C@H](O)C2C(CN3CC(C)CCC3[C@@]2(C)O)C2C[C@]34O[C@]5(O)C(OC(=O)C(C)(O)CC)CC[C@@]3(C)C5C(OC(C)=O)[C@@H](OC(C)=O)C4[C@@]21O (stereo partly specified)
inactive: S. cerevisiae deletion strains, locus YKL009W, strain mrt4, active compounds read low 1.01 | S. cerevisiae deletion strains, locus YKL068W, active compounds read low 1.01 | S. cerevisiae deletion strains, locus YKL085W, strain MDH1 (second series), active compounds read low 1.03 | S. cerevisiae deletion strains, locus YKL085W, strain MDH1, active compounds read low 1.03 | S. cerevisiae deletion strains, locus YKL160W, strain elf1, active compounds read low 1.04 | S. cerevisiae deletion strains, locus YKL190W, strain CNB1, active compounds read low 1 | S. cerevisiae deletion strains, locus YKR001C, strain vps1, active compounds read low 0.983 | S. cerevisiae deletion strains, locus YKR026C, strain gcn3, active compounds read low 1.01 | S. cerevisiae deletion strains, locus YKR091W, strain srl3, active compounds read low 1.02 | S. cerevisiae deletion strains, locus YLL001W, strain dnm1, active compounds read low 1.02 | S. cerevisiae deletion strains, locus YLL026W, active compounds read low 1.01 | S. cerevisiae deletion strains, locus YLL041C, strain sdh2, active compounds read low 1.04 | S. cerevisiae deletion strains, locus YLR027C, strain aat2, active compounds read low 1.02 | S. cerevisiae deletion strains, locus YLR039C, strain RIC1, active compounds read low 1.02 | S. cerevisiae deletion strains, locus YLR058C, strain SHM2, active compounds read low 1.01 | S. cerevisiae deletion strains, locus YLR102C, strain apc9, active compounds read low 0.995 | S. cerevisiae deletion strains, locus YLR113W, strain HOG1, active compounds read low 0.983 | S. cerevisiae deletion strains, locus YLR221C, strain rsa3, active compounds read low 1.01 | S. cerevisiae deletion strains, locus YLR258W, strain gsy2, active compounds read low 1.01 | S. cerevisiae deletion strains, locus YLR262C, strain YPT6 (second series), active compounds read low 1.02 | S. cerevisiae deletion strains, locus YLR262C, strain YPT6, active compounds read low 1.05 | S. cerevisiae deletion strains, locus YLR268W, strain sec22, active compounds read low 0.984 | S. cerevisiae deletion strains, locus YLR320W, strain mms22, active compounds read low 1.02 | S. cerevisiae deletion strains, locus YLR330W, strain CHS5, active compounds read low 1.01 | S. cerevisiae deletion strains, locus YLR342W, strain FKS1 (second series), active compounds read low 1 | S. cerevisiae deletion strains, locus YLR342W, strain FKS1, active compounds read low 1.01 | S. cerevisiae deletion strains, locus YLR357W, strain rsc2, active compounds read low 1.01 | S. cerevisiae deletion strains, locus YLR370C, strain arc18, active compounds read low 1.03 | S. cerevisiae deletion strains, locus YLR371W, strain rom2, active compounds read low 0.984 | S. cerevisiae deletion strains, locus YLR384C, strain iki3, active compounds read low 1.02 | S. cerevisiae deletion strains, locus YLR418C, strain cdc73, active compounds read low 0.994 | S. cerevisiae deletion strains, locus YML016C, strain PPZ1, active compounds read low 1.01 | S. cerevisiae deletion strains, locus YML032C, strain rad52, active compounds read low 0.989 | S. cerevisiae deletion strains, locus YML120C, strain ndi1, active compounds read low 1.01 | S. cerevisiae deletion strains, locus YML124C, strain tub3, active compounds read low 0.981 | S. cerevisiae deletion strains, locus YMR058W, strain fet3, active compounds read low 1.02 | S. cerevisiae deletion strains, locus YMR078C, strain ctf18, active compounds read low 0.986 | S. cerevisiae deletion strains, locus YMR125W, strain sto1, active compounds read low 1.02 | S. cerevisiae deletion strains, locus YMR129W, active compounds read low 1.02 | S. cerevisiae deletion strains, locus YMR205C, strain PFK2, active compounds read low 1.03 | S. cerevisiae deletion strains, locus YMR223W, strain ubp8, active compounds read low 0.985 | S. cerevisiae deletion strains, locus YMR231W, strain pep5, active compounds read low 1.02 | S. cerevisiae deletion strains, locus YMR263W, strain SAP30, active compounds read low 1 | S. cerevisiae deletion strains, locus YMR307W, strain GAS1, active compounds read low 1.02 | S. cerevisiae deletion strains, locus YNL067W, strain RPL9B, active compounds read low 1.02 | S. cerevisiae deletion strains, locus YNL071W, strain lat1, active compounds read low 1.03 | S. cerevisiae deletion strains, locus YNL128W, strain TEP1, active compounds read low 1.01 | S. cerevisiae deletion strains, locus YNL153C, strain GIM3, active compounds read low 1.01 | S. cerevisiae deletion strains, locus YNL183C, strain NPR1, active compounds read low 0.99 | S. cerevisiae deletion strains, locus YNL209W, strain ssb2, active compounds read low 1.02 | S. cerevisiae deletion strains, locus YNL233W, strain BNI4, active compounds read low 1.01 | S. cerevisiae deletion strains, locus YNL248C, strain rpa49, active compounds read low 1.08 | S. cerevisiae deletion strains, locus YNL250W, strain rad50, active compounds read low 0.984 | S. cerevisiae deletion strains, locus YNL271C, strain bni1, active compounds read low 0.982 | S. cerevisiae deletion strains, locus YNL298W, strain CLA4, active compounds read low 0.991 | S. cerevisiae deletion strains, locus YNL307C, strain MCK1, active compounds read low 0.994 | S. cerevisiae deletion strains, locus YNL322C, strain KRE1 (second series), active compounds read low 1.02 | S. cerevisiae deletion strains, locus YNL322C, strain KRE1, active compounds read low 1.01 | S. cerevisiae deletion strains, locus YNR049C, strain mso1, active compounds read low 1 | S. cerevisiae deletion strains, locus YNR052C, strain pop2, active compounds read low 1 | S. cerevisiae deletion strains, locus YOL006C, strain TOP1, active compounds read low 1.01 | S. cerevisiae deletion strains, locus YOL012C, strain htz1 0.797 | S. cerevisiae deletion strains, locus YOL147C, strain pex11, active compounds read low 0.994 | S. cerevisiae deletion strains, locus YOR001W, strain rrp6, active compounds read low 0.998 | S. cerevisiae deletion strains, locus YOR061W, strain CKA2, active compounds read low 1.01 | S. cerevisiae deletion strains, locus YOR069W, strain VPS5, active compounds read low 1.01 | S. cerevisiae deletion strains, locus YOR070C, strain gyp1, active compounds read low 1.03 | S. cerevisiae deletion strains, locus YOR080W, strain dia2, active compounds read low 1.04 | S. cerevisiae deletion strains, locus YOR083W, strain WHI5, active compounds read low 1.04 | S. cerevisiae deletion strains, locus YOR106W, strain vam3, active compounds read low 1.06 | S. cerevisiae deletion strains, locus YOR136W, strain idh2, active compounds read low 0.984 | S. cerevisiae deletion strains, locus YOR144C, strain elg1, active compounds read low 0.996 | S. cerevisiae deletion strains, locus YOR184W, strain ser1, active compounds read low 0.982 | S. cerevisiae deletion strains, locus YOR231W, strain MKK1, active compounds read low 0.992 | S. cerevisiae deletion strains, locus YOR265W, strain rbl2, active compounds read low 0.998 | S. cerevisiae deletion strains, locus YOR270C, strain vph1, active compounds read low 1.11 | S. cerevisiae deletion strains, locus YOR290C, strain snf2, active compounds read low 1.06 | S. cerevisiae deletion strains, locus YOR316C, strain cot1, active compounds read low 0.99 | S. cerevisiae deletion strains, locus YPL051W, strain arl3, active compounds read low 1.01 | S. cerevisiae deletion strains, locus YPL055C, strain LGE1, active compounds read low 1.02 | S. cerevisiae deletion strains, locus YPL078C, strain atp4, active compounds read low 1.05 | S. cerevisiae deletion strains, locus YPL106C, strain sse1, active compounds read low 0.995 | S. cerevisiae deletion strains, locus YPL240C, strain hsp82, active compounds read low 1.01 | S. cerevisiae deletion strains, locus YPL241C, strain CIN2, active compounds read low 0.988 | S. cerevisiae deletion strains, locus YPL256C, strain CLN2, active compounds read low 1.04 | S. cerevisiae deletion strains, locus YPR119W, strain clb2, active compounds read low 0.984 | S. cerevisiae deletion strains, locus YPR141C, strain kar3, active compounds read low 0.987 | S. cerevisiae deletion strains, locus YPR163C, strain tif3, active compounds read low 0.99 | S. cerevisiae deletion strains, locus YPR167C, strain met16, active compounds read low 0.974 | S. cerevisiae deletion strains, strain wtn01, active compounds read low 0.991 | S. cerevisiae strains, strain wild type, active compounds read low 1
